Among the data in the antibiotic and cytotoxicity screens of Wong et al. (2023) are cytotoxicity call values, retold here.

Molecules are shown by their SMILES. About 3,300 (8.5%) of roughly 39,000 compounds were called active. Many of the other results were omitted from the sample, so actives are more common in it than they were.

The test relates to HepG2. Kind of test: cytotoxicity call (relative viability < 0.9). The conditions noted are these: 10 µM.
`C[C@H](CO)N1C[C@H](C)[C@@H](CN(C)C(=O)c2ccccc2)OCCCC[C@H](C)Oc2ccc(NS(=O)(=O)c3ccccc3)cc2C1=O`: the cytotoxicity call is “inactive”.

As to `CN1CCC(Nc2nc(Nc3ccc(Oc4ccccc4)cc3)c3c(O)ncc(Br)c3n2)CC1`, the cytotoxicity call was “active”.

With `COc1ccc(S(=O)(=O)Nc2ccc3c(c2)C(=O)N([C@H](C)CO)C[C@@H](C)[C@@H](CN(C)C(=O)Nc2ccccc2)OCCCC[C@@H](C)O3)cc1`, the cytotoxicity call was “inactive”. For the molecule `C[C@H]1CN([C@@H](C)CO)C(=O)c2c(c3ccccc3n2C)-c2ccccc2CO[C@@H]1CN(C)Cc1ccc(-c2ccccc2)cc1`, the cytotoxicity call was “inactive”. For the molecule `Cc1noc(C)c1NC(=O)Nc1ccc2c(c1)C(=O)N([C@H](C)CO)C[C@@H](C)[C@H](CN(C)Cc1ccccc1)OCCCC[C@H](C)O2`, the cytotoxicity call was “inactive”.

Turning to `C[C@@H]1CN([C@H](C)CO)C(=O)Cc2cc(NC(=O)Nc3ccc(F)cc3)ccc2O[C@H]1CN(C)Cc1ccc(C(=O)Nc2ccccc2N)cc1`, the cytotoxicity call was “inactive”.

Take `COc1ccc(-c2oc3cc(O[C@@H]4O[C@@H](C)[C@H](O)[C@@H](O)[C@H]4O)cc(O)c3c(=O)c2O[C@@H]2O[C@H](CO)[C@@H](O)[C@H](O)[C@H]2O)cc1`: the cytotoxicity call was “inactive”. The value for `CC(=O)N[C@H]1[C@H]([C@H](O)[C@H](O)CO)OC(C(=O)O)=C[C@@H]1NC(=N)N` was “inactive”; that for `C[C@@H]1CN([C@@H](C)CO)C(=O)c2ccccc2-c2ccccc2CO[C@@H]1CN(C)C(=O)c1cc(Cl)cc(Cl)c1` was “inactive”. For the molecule `C[C@@H]1CN([C@H](C)CO)C(=O)c2cc(NS(C)(=O)=O)ccc2O[C@H]1CN(C)Cc1ccc(C(F)(F)F)cc1`, the cytotoxicity call was “inactive”. In the case of `Cc1noc(C)c1NC(=O)N(C)C[C@@H]1OCCCC[C@H](C)Oc2ccc(NC(=O)Nc3cccc4ccccc34)cc2C(=O)N([C@@H](C)CO)C[C@H]1C`, the cytotoxicity call was “inactive”.

For the molecule `CNC[C@@H]1Oc2c(NS(=O)(=O)c3cn(C)cn3)cccc2C(=O)N([C@H](C)CO)C[C@@H]1C`, the cytotoxicity call is “inactive”. `N=C(N)SCCN`: the cytotoxicity call is “inactive”.

For the molecule `COc1ccc(CN(C)C[C@H]2Oc3c(NC(=O)Nc4ccc(C(F)(F)F)cc4)cccc3C(=O)N([C@H](C)CO)C[C@H]2C)cc1`, the cytotoxicity call was “inactive”. The value for `C[C@@H]1CN([C@H](C)CO)C(=O)c2cc(NC(=O)c3ccccc3)ccc2O[C@@H](C)CCCCO[C@H]1CN(C)S(=O)(=O)c1ccc(F)cc1` was “active”; that for `COc1ccc(CN(C)C[C@H]2Oc3c(NC(=O)Nc4ccc(C(F)(F)F)cc4)cccc3C(=O)N([C@@H](C)CO)C[C@H]2C)cc1` was “active”; that for `C[C@H](CO)N1C[C@H](C)[C@@H](CN(C)S(=O)(=O)c2ccccc2C#N)OCc2cnnn2CCCC1=O` was “inactive”. Consider `COc1ccc2c3c(n(c2c1)C)[C@H](CO)N(C[C@]13CCN(CC1)Cc1ccccc1F)C(=O)Nc1ccc(cc1)F`, for which the cytotoxicity call is “inactive”. As to `COc1ccccc1CN1C(=O)c2ccccc2[C@@]2(Cc3ccccc3N(C3CC3)C2=O)[C@@H]1c1ccc(CO)cc1`, the cytotoxicity call was “inactive”. The value for `COc1ccc(NC(=O)N(C)C[C@@H]2OCCCC[C@@H](C)Oc3ccc(NC(=O)c4ccccc4)cc3C(=O)N([C@@H](C)CO)C[C@@H]2C)cc1` was “inactive”; that for `C[C@@H]1CCCCO[C@H](CN(C)CC2CCCCC2)[C@@H](C)CN([C@H](C)CO)C(=O)c2cc(NC(=O)Nc3ccc(C(F)(F)F)cc3)ccc2O1` was “active”; that for `Cc1noc(C)c1S(=O)(=O)Nc1ccc2c(c1)C(=O)N([C@@H](C)CO)C[C@H](C)[C@H](CN(C)C(=O)Nc1ccc(F)cc1)OCCCC[C@H](C)O2` was “inactive”. The value for `CCCNC(=O)N1C[C@]2(CN(C2)S(=O)(=O)c2cccc(c2)OC)c2c(n(c3cc(ccc23)OC)C)[C@@H]1CO` was “inactive”; that for `C[C@@H]1CN([C@H](C)CO)C(=O)Cc2cc(NC(=O)Nc3ccc(C(F)(F)F)cc3)ccc2O[C@H]1CN(C)C(=O)NC1CCCCC1` was “inactive”. Regarding `CN(C)C/C=C/C(=O)Nc1ccc(C(=O)Nc2cccc(Nc3ncc(Cl)c(-c4c[nH]c5ccccc45)n3)c2)cc1`, the cytotoxicity call is “active”. The value for `NCC[C@H]1CC[C@@H](NC(=O)Cc2ccncc2)[C@@H](CO)O1` was “inactive”; that for `O=C1N[C@@H](Cc2ccccc2)C(=O)N2[C@@H]1C[C@@H](C(=O)NCc1ccc(F)cc1)[C@H]2c1cccc(OCCO)c1` was “inactive”. The value for `COc1cccc(S(=O)(=O)N2C[C@@H](O)COC[C@H]3O[C@@H](CC(=O)N4CCN(c5ccccc5)CC4)CC[C@@H]32)c1` was “inactive”. As for `C[C@@H]1CCCCO[C@H](CN(C)S(=O)(=O)c2ccc(Cl)cc2)[C@H](C)CN([C@H](C)CO)C(=O)c2cc(NS(=O)(=O)c3ccc(F)cc3)ccc2O1`, the cytotoxicity call is “inactive”. As to `C[C@@H]1CC[C@@]2(OC1)O[C@H]1C[C@H]3[C@H]4C[C@@H](O)[C@H]5C[C@@H](O[C@@H]6O[C@H](CO)[C@H](O[C@@H]7O[C@H](CO)[C@@H](O)[C@H](O[C@@H]8OC[C@@H](O)[C@H](O)[C@H]8O)[C@H]7O[C@@H]7O[C@H](CO)[C@@H](O)[C@H](O)[C@H]7O)[C@H](O)[C@H]6O)[C@H](O)C[C@]5(C)[C@@H]4CC[C@]3(C)[C@H]1[C@@H]2C`, the cytotoxicity call was “active”.

As to `C[C@@H]1CCCCO[C@@H](CN(C)Cc2ccc(Cl)c(Cl)c2)[C@H](C)CN([C@@H](C)CO)C(=O)c2cc(NS(C)(=O)=O)ccc2O1`, the cytotoxicity call was “inactive”.

`O=c1nc[nH]c2c1ncn2[C@@H]1C[C@@H](O)[C@H](CO)O1`: the cytotoxicity call was “inactive”. The value for `CO[C@@H]1CN(C)C(=O)c2cc(NS(C)(=O)=O)ccc2OC[C@H](C)N(C(=O)C2CCCCC2)C[C@H]1C` was “inactive”; that for `C[C@@H]1CN([C@@H](C)CO)C(=O)c2cc(NC(=O)Cc3ccccc3)ccc2O[C@@H](C)CCCCO[C@H]1CN(C)Cc1ccccc1` was “inactive”.

As for `C[C@H](CO)N1C[C@H](C)[C@H](CN(C)Cc2ccc(Cl)c(Cl)c2)Oc2ccc(NS(=O)(=O)c3ccc(F)cc3)cc2CC1=O`, the cytotoxicity call is “inactive”. The value for `COCC#Cc1cnc2c(c1)C(=O)N([C@@H](C)CO)C[C@@H](C)[C@H](CN(C)C(=O)Nc1ccc(OC)cc1)O2` was “inactive”. As to `CC(C)CC#Cc1ccc2c(c1)O[C@@H](CN(C)Cc1cncnc1)[C@@H](C)CN([C@H](C)CO)S2(=O)=O`, the cytotoxicity call is “inactive”.

Consider `C[C@@H]1CN([C@@H](C)CO)C(=O)c2cc(NC(=O)Nc3ccc(C(F)(F)F)cc3)ccc2O[C@H]1CN(C)Cc1ccc2c(c1)OCO2`, for which the cytotoxicity call was “active”. The value for `CC(C)NC(=O)N(C)C[C@H]1Oc2ccc(NC(=O)C3CCCCC3)cc2C(=O)N([C@@H](C)CO)C[C@@H]1C` was “inactive”; that for `Cc1cn([C@H]2C[C@H](F)[C@@H](CO)O2)c(=O)[nH]c1=O` was “inactive”; that for `O=C(Oc1ccc(C2CCCCC2)cc1)c1cccs1` was “inactive”.

In the case of `COCC(=O)Nc1ccc2c(c1)C(=O)N(C)C[C@H](OC)[C@@H](C)CN(C(=O)Cc1ccccn1)[C@@H](C)CO2`, the cytotoxicity call was “inactive”. Take `O=C(C[C@@H]1C=C[C@@H](NC(=O)c2cccnc2)[C@@H](CO)O1)NCc1ccncn1`: the cytotoxicity call is “inactive”. The value for `C[C@@H]1CCCCO[C@@H](CN(C)Cc2ccc(C(=O)O)cc2)[C@H](C)CN([C@H](C)CO)C(=O)c2cc(NC(=O)Cc3ccccc3)ccc2O1` was “inactive”; that for `C[C@H](CO)N1C[C@H](C)[C@H](CN(C)S(=O)(=O)c2ccc(Cl)cc2)Oc2ccc(NS(=O)(=O)c3cn(C)cn3)cc2C1=O` was “inactive”; that for `Cc1ccc(S(=O)(=O)N2C[C@@H](O)COC[C@@H]3O[C@@H](CC(=O)NCc4ccc(Cl)c(Cl)c4)CC[C@H]32)cc1` was “active”.

Turning to `C[C@H]1CN([C@@H](C)CO)C(=O)Cc2cc(NC(=O)CCCCCC(=O)Nc3ccccc3N)ccc2O[C@@H]1CN(C)Cc1ccc(-c2ccccc2)cc1`, the cytotoxicity call was “inactive”. The value for `COc1ccc(CN(C)C[C@@H]2OCCCC[C@H](C)Oc3ccc(NC(=O)Nc4cccc5ccccc45)cc3C(=O)N([C@H](C)CO)C[C@@H]2C)cc1` was “inactive”; that for `COc1ccc(NC(=O)Nc2cccc3c2O[C@@H](CN(C)CC2CCCCC2)[C@H](C)CN([C@H](C)CO)C3=O)cc1` was “inactive”; that for `COc1cccc(-c2ccc3c(c2)O[C@@H](CN(C)C(=O)C2CC2)[C@H](C)CN([C@@H](C)CO)S3(=O)=O)c1` was “inactive”.

Turning to `C[C@@H]1CN([C@@H](C)CO)C(=O)c2cc(NC(=O)Nc3ccccc3)ccc2O[C@@H](C)CCCCO[C@H]1CN(C)Cc1ccc(C(F)(F)F)cc1`, the cytotoxicity call is “inactive”.

`O=C(C[C@H]1CC[C@@H]2[C@H](COC[C@H](O)CN2C(=O)Nc2cccc(F)c2)O1)NCc1ccccc1Cl`: the cytotoxicity call was “inactive”. The value for `O=C(C[C@H]1C[C@@H]2c3cc(NS(=O)(=O)c4ccc(F)cc4)ccc3O[C@@H]2[C@H](CO)O1)NCc1ccc(Oc2ccccc2)cc1` was “inactive”. Take `CC(=O)OC12COC1CC(O)C1(C)C(=O)C(O)C3=C(C)C(OC(=O)C(O)C(NC(=O)OC(C)(C)C)c4ccccc4)CC(O)(C(OC(=O)c4ccccc4)C21)C3(C)C.O.O.O` (stereo unspecified): the cytotoxicity call was “active”. The value for `C[C@H]1CN([C@@H](C)CO)C(=O)c2cc(NC(=O)Cn3cnnn3)ccc2O[C@H]1CN(C)C(=O)Nc1ccccc1` was “active”. Turning to `C[C@H](CO)N1C[C@H](C)[C@@H](CN(C)C(=O)CN2CCOCC2)Oc2ncc(-c3cncnc3)cc2C1=O`, the cytotoxicity call is “inactive”.

`CC(=O)Oc1ccc(C(c2ccc(OC(C)=O)cc2)c2ccccn2)cc1`: the cytotoxicity call is “inactive”.
